Bioassay records: PubChem BioAssay, National Center for Advancing Translational Sciences (NCATS)
The list is not random: actives were taken first. Their share in the collection is about 12%.
BAZ2B block: BAZ2B (human) inhibition; Potency, µM (doses to about 114 µM), most hits filed as inhibitors; Q9UIF8; 4.4% of 360,000 active; AlphaScreen BAZ2B-H3K14Ac peptide displacement; note: nearly all actives have a fitted effect of over 60% in size
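Multi-concentration screen (max 110 uM) measuring displacement of acetylated histone H3 peptide from BAZ2B by AlphaScreen, using 50 nM protein, 50 nM peptide and 10 ug/mL streptavidin donor plus Ni-chelate acceptor beads.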
Sfp inh: blocks B. subtilis Sfp PPTase activity; Q9F4F7; Biochemical Sfp PPTase activity, qHTS; Potency, µM, usual class: inhibitors; 3.5% of 310,000 active; AID 1490;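 note: the enzyme is Sfp with the accession as filed and its product quenches rhodamine fluorescence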
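Step 1, compound plus 15 nM Sfp-PPTase, 15 min, room temperature. Step 2, add rhodamine-CoA (5 uM) and BHQ-2-YbbR (12.5 uM). Step 3, read 525/598 nm fluorescence at 0 and 30 min.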
G9a inh: G9a (human) methyltransferase inhibition; Q96KQ7; G9a H3K9 monomethylation, AlphaScreen, 2 h; Potency, µM (series often up to 102 µM), usual class: inhibitors; 8.8% of 350,000 active; AID 504332; note: nearly all actives have a fitted effect of over 75% in size
Target sequence (Q96KQ7 913-1193 limits assumed): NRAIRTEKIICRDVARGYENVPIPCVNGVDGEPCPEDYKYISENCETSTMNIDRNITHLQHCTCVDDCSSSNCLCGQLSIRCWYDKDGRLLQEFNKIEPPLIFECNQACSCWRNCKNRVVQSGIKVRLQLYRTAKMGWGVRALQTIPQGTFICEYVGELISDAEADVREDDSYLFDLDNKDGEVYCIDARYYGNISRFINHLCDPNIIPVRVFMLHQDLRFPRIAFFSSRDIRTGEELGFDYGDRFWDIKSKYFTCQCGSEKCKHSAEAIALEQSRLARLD
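Methyltransferase reactions run at room temperature for 2 h (20 nM enzyme, 500 nM biotin-H3K9 peptide, 20 uM SAM) after a 15 min compound preincubation; product detected by AlphaScreen beads and anti-H3K9me1 antibody.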
JMJD2A Tudor inh: blocks the human JMJD2A Tudor domain; Potency, µM (highest dose often 114 µM), actives largely listed as inhibitors; AlphaScreen JMJD2A-Tudor / H3K4me3 peptide binding; 4.4% of 390,000 active; O75164; note: nearly all actives have a fitted effect of over 50% in size
L3MBTL1 inh: blocks human L3MBTL1; AlphaScreen L3MBTL1–H3K9me1 peptide binding; Potency, µM (titrated, usually from 57.1 µM), most hits filed as inhibitors; 0.66% of 230,000 active; AID 485360; note: nearly all actives have a fitted effect of over 60% in size
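AlphaScreen assay: L3MBTL1 (50 nM final) was preincubated 30 min at room temperature with biotinylated H3(1-15)K9me1 peptide (75 nM final), then 30 min with library compounds; streptavidin donor and nickel chelate acceptor beads (10 ug/mL final) added, 30 min dark.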
HP1b chromo inh: inhibitors of HP1-beta chromodomain binding to methylated histone tails; AID 540317; Potency, µM (titrated, usually from 114 µM), usual class: inhibitors; P83916; AlphaScreen HP1-beta / biotin-H3K9me3 peptide binding; 0.56% of 390,000 active; note: nearly all actives have a fitted effect of over 70% in size
Target sequence (P83916 whole entry, looked up): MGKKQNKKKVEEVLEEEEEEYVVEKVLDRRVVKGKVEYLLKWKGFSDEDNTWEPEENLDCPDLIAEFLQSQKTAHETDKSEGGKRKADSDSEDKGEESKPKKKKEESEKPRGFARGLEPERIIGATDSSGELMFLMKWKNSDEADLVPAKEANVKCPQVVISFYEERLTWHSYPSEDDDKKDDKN
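AlphaScreen: HP1-beta (50 nM) preformed 30 min with biotin-H3(1-18)K9me3 peptide (50 nM) in PBS pH 7.4, 0.01% Tween-20. Compound added for 30 min at RT, then streptavidin donor/nickel chelate acceptor beads (10 ug/mL) for 30 min.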
Each line names hits and unclear results; the compound was inactive in the other large screens. Calls come from the whole dose curve; as a rule, active = well fitted curve in the direction sought with a large enough effect; inconclusive = small, poorly fitted or top-dose-only effect, or another doubt; inactive = no such curve, though single readings can be large; an effect the other way counts as inactive or inconclusive.

Cc1cc(O)c(N)c(C)c1Cl	BAZ2B block inconclusive, Sfp inh 56.2µM, G9a inh inconclusive, HP1b chromo inh inconclusive (no result: L3MBTL1 inh)
CCc1ccc(OCC2c3cc(OC)c(OC)cc3CCN2C(=S)NCCOC)cc1 (stereo unspecified)	BAZ2B block inconclusive, G9a inh 16µM, JMJD2A Tudor inh inconclusive
CCNS(=O)(=O)c1ccc(OCCNS(C)(=O)=O)cc1	JMJD2A Tudor inh 89.1µM
Oc1ccc(/C=N/Nc2cc(N3CCCC3)nc(N3CCCC3)n2)cc1	none
CC(C)(C)c1cc(NS(=O)(=O)c2ccc3c(c2)OCCO3)on1	none
C[N+]1(CCC(=O)c2ccccc2)CCCCC1	G9a inh 2µM, JMJD2A Tudor inh inconclusive, HP1b chromo inh inconclusive
COc1cccc(/C=C/C(=O)OCC(=O)NCCNC(=O)COC(=O)/C=C/c2cccc(OC)c2)c1	none (no result: Sfp inh)
Cc1[nH]c2ccccc2c1SCc1n[nH]c(=S)n1C	G9a inh 4µM, JMJD2A Tudor inh 10µM (no result: L3MBTL1 inh)
CSc1nsc(SCC(=O)Nc2ccc(NC(C)=O)cc2)n1	none (no result: L3MBTL1 inh)
Cc1c(/C=C(\C#N)C(=O)Nc2cccc(Cl)c2)c2ccccc2n1Cc1ccccc1	none (no result: Sfp inh, L3MBTL1 inh)
CCOC(=O)C1(C)C=C(Nc2ccc(OC)cc2)C(=O)N1c1ccccc1 (stereo unspecified)	G9a inh inconclusive (no result: Sfp inh, L3MBTL1 inh)
CCC(C)NC(=O)c1cnn(-c2ccc(Cl)cc2)c1C1CCN(C(=O)OC(C)(C)C)CC1 (stereo unspecified)	none (no result: Sfp inh, L3MBTL1 inh)
O=C(O)c1ccc(NC(=S)Nc2ccccc2)cc1	Sfp inh 50µM, G9a inh inconclusive
Cc1c(C(=O)NCC2COc3ccccc3O2)oc2ccc(S(=O)(=O)N3CCOCC3)cc12 (stereo unspecified)	G9a inh 50.1µM
CCC(C)Sc1nc2c(c(=O)[nH]c(=O)n2C)n1Cc1ccccc1Cl (stereo unspecified)	G9a inh 25.1µM
Cc1ccc(-n2c(Cn3nc(C(F)F)cc3C(F)F)n[nH]c2=S)cc1	G9a inh 1.12µM, JMJD2A Tudor inh 79.4µM (no result: L3MBTL1 inh)
Cc1cccc(NC(=O)CSc2nc(=O)n3ccccc3n2)c1C	none (no result: Sfp inh)
Cc1cccc(OCCOCCN2CCNCC2)c1C	none
Clc1ccc(SCCCCn2cncn2)cc1	none (no result: L3MBTL1 inh)
Cc1ccc(-c2csc3nc(CSc4nnc(-c5ccc(Cl)cc5)n4C)[nH]c(=O)c23)cc1	G9a inh 22µM
CN(C)c1ccc(NC(=O)CSc2nnc(C3CCCCC3)n2N)cc1	BAZ2B block inconclusive, G9a inh 39.8µM, JMJD2A Tudor inh inconclusive (no result: L3MBTL1 inh)
COC(=O)N/N=C/c1c[nH]c2ccccc12	none
Cc1ccc2[nH]c(=O)c(CN(Cc3nnnn3C3CCCC3)C3CCCCC3)cc2c1	none
COc1ccc(Cn2nnnc2CN(Cc2cc3cc(C)ccc3[nH]c2=O)C2CCCC2)cc1	Sfp inh 20µM, G9a inh inconclusive
CN(C)S(=O)(=O)c1cccc(NC(=S)Nc2cccc3cnccc23)c1	Sfp inh 2.5µM, HP1b chromo inh inconclusive (no result: G9a inh)
COc1ccc(C2c3c(n(C)c4ccccc34)C(=O)N2CC(=O)Nc2c(C)cc(C)cc2C)cc1 (stereo unspecified)	G9a inh inconclusive (no result: Sfp inh, L3MBTL1 inh)
Cc1ccccc1OCCOCCN1CCCCCC1	BAZ2B block inconclusive, G9a inh 39.8µM, JMJD2A Tudor inh inconclusive, HP1b chromo inh inconclusive
O=C1CCCC2=C1C1O[C@](c3ccsc3)(Cc3c1ccc1ccccc31)O2	none (no result: JMJD2A Tudor inh, L3MBTL1 inh, HP1b chromo inh)
COC(=O)N1CCC2(CC1)CCN(c1ccncc1)CC2	none (no result: BAZ2B block, JMJD2A Tudor inh, L3MBTL1 inh, HP1b chromo inh)
O=C(CC1C(=O)NCCN1Cc1ccccc1C(F)(F)F)NCCN1CCOCC1 (stereo unspecified)	G9a inh 45µM (no result: L3MBTL1 inh)
O=C(Cn1c(=O)nc(-c2ccccc2)c2ccccc21)Nc1cccc(C(F)(F)F)c1	none (no result: Sfp inh, L3MBTL1 inh)
CC(=O)c1cccc(S(=O)(=O)Nc2ccc(N3CCOCC3)cc2)c1	G9a inh 50µM (no result: L3MBTL1 inh)
COc1ccc(-c2oc3cccnc3c2C#CC2(O)CCCCC2)cc1	Sfp inh 79.4µM, G9a inh 28.2µM
O=S(=O)(NCc1ccco1)c1ccc2ccccc2c1	BAZ2B block inconclusive (no result: L3MBTL1 inh)
